Cycloheximide cs: Cycloheximide Counterscreen for Small Molecule Inhibitors of Shiga Toxin | AID 2314, 2010 | 12% of 300,000 active | max response, % | cell reporter, cycloheximide protein synthesis inhibition counterscreen; in the data active = max response mostly above about 13%, no sharp cut-off; inactive = mostly below about 14%; note: read at 38.3 µM for the half of the compounds with a filed dose; 0% is about no effect
NS1 inh: qHTS Assay for Inhibitors of Influenza NS1 Protein Function; AID 2326, 2010; Potency, µM (highest dose often 46.1 µM), for inactives: at the top dose activity, positive = more growth; 0.4% of 270,000 active; calls by dose curve; note: potency is the fitted concentration of half-maximal effect; actives are rising curves; nearly all actives have a fitted effect of over 50% in size
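Growth recovery, yeast-based: influenza A NS1 expressed in S. cerevisiae causes slow growth, and suppressors are detected by OD600. The parent strain without NS1 is used as positive control.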
Shiga toxin inh: A qHTS for Small Molecule Inhibitors of Shiga Toxin. Vero cells, Shiga toxin protein synthesis inhibition reporter. inhibition, % at 38.7 µM. 9.2% of 290,000 active. AID 2315, 2010; in the data active = inhibition mostly above about 28%, no sharp cut-off; inactive = mostly below about 43%; note: 0% is about no effect
Pf growth 48h: Primary qHTS for delayed death inhibitors of the malarial parasite plastid, 48 hour incubation | P. falciparum luciferase growth in erythrocytes, 48 h | Potency, µM (series often up to 28.7 µM), inactives show at the highest dose activity change, negative = inhibition, actives largely listed as inhibitors | 5.9% of 310,000 active | AID 504832, 2011; note: potency is the fitted concentration of half-maximal effect; % is set by controls: 0 for no effect and ±100 for the full control effect
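Firefly luciferase activity from engineered P. falciparum reports growth; inhibitors lower the luminescent signal. Cultures contained 2% hematocrit erythrocytes at 0.1% final parasitemia.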
SARS PLpro yeast: qHTS of Yeast-based Assay for SARS-CoV PLP; S. cerevisiae expressing SARS-CoV PLpro, growth rescue; Potency, µM (titrated, usually from 32.9 µM), without a hit: at the top dose activity, positive = growth rescue, most hits filed as activators; 0.19% of 330,000 active; calls by dose curve; note: potency is the fitted concentration of half-maximal effect; 0% is about no effect; nearly all actives have a fitted effect of over 55% in size
Pf growth 96h: Primary qHTS for delayed death inhibitors of the malarial parasite plastid, 96 hour incubation; P. falciparum luciferase reporter growth, 96 h; Potency, µM (doses to about 28.7 µM), for the others: top-dose activity change, negative = inhibition, hits mostly inhibitors; 6.9% of 320,000 active; note: potency is the fitted concentration of half-maximal effect; % is set by controls: 0 for no effect and ±100 for the full control effect
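Erythrocytes infected with luciferase-expressing P. falciparum were dispensed at 2% hematocrit and 0.05% parasitemia (final), then incubated with compounds 96 hours at 37 C in 5% CO2. Luminescence after detection reagent addition reported growth.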
* = called active by the depositor. The list is not random: actives were taken first. Their share in the collection is about 21%. Unless noted, calls come from the whole dose curve; as a rule, active = well fitted inhibition curve with a large enough effect; inconclusive = small, poorly fitted or top-dose-only effect, or another doubt; inactive = no such curve, though single readings can be large or run the other way.

Screening CCOC(=O)CNC(=O)c1ccccc1 returned Cycloheximide cs -4.9, NS1 inh 0.2%, Shiga toxin inh 17.0, Pf growth 48h 3.5%, SARS PLpro yeast 11.1% and Pf growth 96h 140.5%.
For CN(C)S(=O)(=O)c1ccc2c(c1)nc(CCC(=O)Nc1ccc3c(c1)OCO3)n2C the results were Cycloheximide cs 9.6*, NS1 inh 23.0%, Shiga toxin inh 48.0*, Pf growth 48h inconclusive, SARS PLpro yeast -13.4% and Pf growth 96h inconclusive.
CCCCOc1ccc(NC2=NC3(CCCCC3)N=C(N)N2)cc1 was read as Cycloheximide cs 5.3, NS1 inh -2.3%, Shiga toxin inh -12.1, Pf growth 48h 0.657µM*, SARS PLpro yeast 3.1% and Pf growth 96h 8.2%.
Screening COc1ccc(C(=O)NCCc2nnc(SCC(=O)Nc3ccccc3F)n2C)cc1 returned Cycloheximide cs -2.2, NS1 inh -0.9%, Shiga toxin inh -1.6, Pf growth 48h 15.5%, SARS PLpro yeast -1.7% and Pf growth 96h inconclusive.
Screening O=C(COc1ccccc1F)Nc1ccc(N2CCOCC2)cc1N1CCOCC1 returned Pf growth 48h inconclusive, SARS PLpro yeast 5.7% and Pf growth 96h -28.3%.
`Cc1c(C(=O)N2CCN(c3ccccc3)CC2)oc2c(F)cccc12` gave Cycloheximide cs 32.3*, NS1 inh -9.4%, Shiga toxin inh 45.5, Pf growth 48h -0.6%, SARS PLpro yeast -14.2% and Pf growth 96h inconclusive.
For Cc1cc(C)nc(/N=C(\N)N2CCc3ccccc32)n1 the results were Cycloheximide cs 33.2*, NS1 inh 2.5%, Shiga toxin inh 87.8*, Pf growth 48h -4.4%, SARS PLpro yeast 0.7% and Pf growth 96h inconclusive.
For COc1ccc(C(=O)c2c[nH]cc2-c2ccccc2)cc1 the results were Cycloheximide cs 0.4, NS1 inh 1.4%, Shiga toxin inh 11.5, Pf growth 48h -6.9%, SARS PLpro yeast 9.7% and Pf growth 96h 18.9%.
CNc1nn(-c2cccc(Cl)c2)nc1N was read as Cycloheximide cs 46.9*, NS1 inh inconclusive, Shiga toxin inh 89.5*, Pf growth 48h 139.1%, SARS PLpro yeast -27.5% and Pf growth 96h 0.4%.
O=C(c1cc(COc2ccc(F)cc2Cl)on1)N1CC2C[C@@H]3CC1C[C@H](C2)C3 was read as Cycloheximide cs 30.4*, NS1 inh -17.6%, Shiga toxin inh 101.8*, Pf growth 48h 31.2%, SARS PLpro yeast -6.1% and Pf growth 96h -15.9%.
For O=C(CNC(=O)c1ccccc1)NCC(c1ccco1)N1CCCC1 (stereo unspecified) the results were SARS PLpro yeast 13.5%.
CC1=NN(S(=O)(=O)c2ccc(Cl)cc2Cl)C(=O)c2ccccc2O1 was read as Cycloheximide cs 12.5*, NS1 inh -67.4%, Shiga toxin inh 1.5, Pf growth 48h -11.8%, SARS PLpro yeast -0.1% and Pf growth 96h -11.2%.
`O=C(Nc1cccc(-c2nc3ncccc3o2)c1)c1cc2ccccc2o1` gave Cycloheximide cs 21.6*, NS1 inh -83.9%, Shiga toxin inh 84.6*, Pf growth 48h inconclusive, SARS PLpro yeast -18.9% and Pf growth 96h 34.6%.
`CN(C)S(=O)(=O)c1cccc(C(=O)OCC(=O)NCc2ccc3c(c2)OCO3)c1` gave Cycloheximide cs 2.6, Shiga toxin inh 2.0, Pf growth 48h 12.9%, SARS PLpro yeast -1.5% and Pf growth 96h 15.1%.
`O=C(N/N=C/c1cccc(O)c1)NC1CCCCC1` gave Cycloheximide cs 29.7, Shiga toxin inh 89.3*, Pf growth 48h 4.1%, SARS PLpro yeast 0.6% and Pf growth 96h 0.0%.
`CCCCc1cc(=O)oc2cc(C)cc(OCC(=O)NCc3cccnc3)c12` gave Cycloheximide cs -2.9, NS1 inh -17.0%, Shiga toxin inh -3.4, Pf growth 48h 10.4µM*, SARS PLpro yeast 1.4% and Pf growth 96h 9.28µM*.
Screening CSc1cccc(CN(C)C(=O)C2CCC(=O)N(CCCN3CCCC3=O)C2)c1 (stereo unspecified) returned Cycloheximide cs -5.0, NS1 inh 5.5%, Shiga toxin inh 14.6, Pf growth 48h 15.4%, SARS PLpro yeast -0.5% and Pf growth 96h inconclusive.
Screening CCC(C)(C)C(=O)Nc1ncc(S(=O)(=O)c2ccc([N+](=O)[O-])cc2)s1 returned Cycloheximide cs 1.9, NS1 inh 7.3%, Shiga toxin inh 9.2, Pf growth 48h 8.28µM*, SARS PLpro yeast -3.6% and Pf growth 96h 2.94µM*.
CCCNC(=O)COc1coc(CN2CCN(c3ccc(F)cc3)CC2)cc1=O was read as Cycloheximide cs -1.1, NS1 inh 1.1%, Shiga toxin inh -5.6, Pf growth 48h -2.6%, SARS PLpro yeast 5.0% and Pf growth 96h inconclusive.
Screening N#Cc1ccc(OCc2noc(-c3ccsc3)n2)cc1 returned Cycloheximide cs 7.6, NS1 inh -1.4%, Shiga toxin inh 15.8, Pf growth 48h 150.7%, SARS PLpro yeast 0.7% and Pf growth 96h 59.9%.
`Cn1cnnc1Sc1nc2ccccc2nc1NS(=O)(=O)c1ccccc1` gave Cycloheximide cs -3.7, NS1 inh 5.3%, Shiga toxin inh 28.3, Pf growth 48h -2.0%, SARS PLpro yeast 0.2% and Pf growth 96h 155.2%.
`Cc1ccc(-c2nc3ncccn3c2Nc2ccc3c(c2)OCCO3)o1` gave Cycloheximide cs 27.4*, NS1 inh -1.8%, Shiga toxin inh 70.3*, Pf growth 48h 5.2%, SARS PLpro yeast -0.4% and Pf growth 96h inconclusive.
`COC(=O)c1c(C)[nH]c(C(=O)CC#N)c1C` gave Cycloheximide cs 5.3, NS1 inh -2.5%, Shiga toxin inh -10.1, Pf growth 48h inconclusive, SARS PLpro yeast 3.4% and Pf growth 96h 41.0%.
Screening Cc1[nH]c2ccc(C(=O)N3CCCCC3)cc2c1C returned Cycloheximide cs 38.8*, Shiga toxin inh 106.8*, Pf growth 48h 158.3%, SARS PLpro yeast -1.1% and Pf growth 96h 14.6%.
`COc1ccc(OC)c(-c2cc(C(=O)N3CCc4ccccc4C3)no2)c1` gave Cycloheximide cs 7.5, NS1 inh -47.3%, Shiga toxin inh -10.6, Pf growth 48h 21.5%, SARS PLpro yeast -10.2% and Pf growth 96h 9.28µM*.
For CC(C)SC1=NC(C)(C)C=C(/C=C/c2c(Cl)cccc2Cl)N1 the results were Cycloheximide cs -3.7, NS1 inh -108.9%, Shiga toxin inh -15.1, SARS PLpro yeast -14.8% and Pf growth 96h 3.29µM*.
Cc1ccc(C(=O)c2sc3nsc(C)c3c2N)cc1 was read as Cycloheximide cs 86.3*, NS1 inh 5.3%, Shiga toxin inh 154.9*, SARS PLpro yeast 13.8% and Pf growth 96h 202.4%.
For COc1ccc(CNc2oc(-c3ccccc3)nc2C#N)cc1 the results were Cycloheximide cs 21.7*, NS1 inh -55.8%, Shiga toxin inh 21.3, Pf growth 48h 20.2%, SARS PLpro yeast -24.6% and Pf growth 96h 8.28µM*.

Bioassay records: PubChem, National Center for Advancing Translational Sciences (NCATS)
